Assay [1] deals with Plasmodium falciparum Sir2 (PF13_0152, Sir2A). Briefly: pfSir2 binders on small-molecule microarrays, primary screen, biochemical, small-molecule microarray, 635 nm fluorescence (AID 1098).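 Also: score merges spot fluorescence intensity with its signal-to-noise ratio.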 The following applies: small-molecule microarray binding, fluorescence 635 nm; higher = more signal.
Assay [2] in a line: small-molecule microarray binders of probe aDKK1, primary screen, biochemical, biotinylated probe, 635/667 nm fluorescence (AID 1099).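 Also: score merges 667nm spot fluorescence with signal to noise across triplicate slides.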 The following applies: higher = more signal.
The nature of assay [3]: small-molecule microarray binders of probe aCHRDL2, primary screen, biochemical, biotinylated probe, 635/667 nm fluorescence (AID 1100). The following applies: higher = more signal.
The nature of assay [4]: splicing luciferase reporter signal modulators, primary screen, spliceosome inhibition project, cell-based, HEK293, splice +/- reporter (AID 1101).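 Also: HEK293 cells carrying a splicing-competent luciferase reporter gene; test concentration not given here.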 The following applies: luminescence, 24 h, higher = more signal, called active from +8 up or from −8 down. In general terms: Reporter assays use an easily measured gene product as a stand-in for the process of interest.
Assay [5] has as its target Fibroblast growth factor 10 (Homo sapiens) (UniProt O15520). Briefly: FGF10 binders on small-molecule microarrays, primary screen, biochemical, small-molecule microarray, 635 nm fluorescence (AID 1102). The following applies: FGF10 binding, fluorescence 635 nm, higher = more signal.
The subject of assay [6] is glycogen synthase kinase-3 (GSK3A per assay name; protocol says GSK3B). The assay is described as follows: GSK3 binders on small-molecule microarrays, primary screen, biochemical, small-molecule microarray, 635 nm fluorescence, GSK3A (AID 1103). Also: the record names both GSK3A and GSK3B. The note with it: small-molecule microarray binding, fluorescence 635 nm; higher = more signal.
Assay [7] deals with Epidermal growth factor receptor (Homo sapiens) (UniProt P00533). Briefly: EGFR binders on small-molecule microarrays, primary screen, biochemical, small-molecule microarray, 635 nm fluorescence (AID 1104).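 Also: score merges 667 nm emission intensity with spot signal to noise over triplicate slides.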 The following applies: EGFR binding, higher = more signal.
For assay [8], the target named is Follistatin-related protein 3 (Homo sapiens) (UniProt O95633). Briefly: FSTL3 binders on small-molecule microarrays, primary screen, biochemical, small-molecule microarray, 635 nm fluorescence (AID 1105).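 Also: score merges emission near 667 nm and signal to noise per printed spot across three slides.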 The note with it: FSTL3 binding, higher = more signal.
In assay [9] the target is Dickkopf-related protein 1 (Homo sapiens) (UniProt O94907). Briefly: DKK1 binders on small-molecule microarrays, primary screen, biochemical, small-molecule microarray, 635 nm fluorescence scan (AID 1106).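 Also: score merges emission near 667 nm with signal to noise over three replicate slides.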 The note with it: DKK1 binding, higher = more signal.
For assay [10], the system named is Inhibin beta A chain (activin A). The assay is described as follows: INHBA (activin A) binders on microarrays, primary screen, biochemical, small-molecule microarray, 635 nm fluorescence scan (AID 1107).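 Also: mouse activin A protein probed at 4.33 µg/mL on printed slides; score merges bound-protein fluorescence near 667 nm with spot signal-to-noise.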 The following applies: small-molecule microarray binding, higher = more signal.
The subject of assay [11] is Human papillomavirus type 1a protein E7 (residues 44-93). The assay is described as follows: HPV1a E7 fragment binders on microarrays, primary screen, biochemical, small-molecule microarray, residues 44-93, 635 nm fluorescence (AID 1108).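 Also: E7 fragment applied at 1 µg/mL in TBST for 1 h at 4 C; score combines spot fluorescence with its signal to noise ratio.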 The following applies: small-molecule microarray binding, fluorescence 635 nm; higher = more signal.
Assay [12] in a line: modulators of HCV replicon luciferase signal, primary screen, HCV replication inhibitor project, Huh7 cells, luciferase reporter (AID 1109).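 Also: huh7 hepatoma cells harbouring a luciferase neomycin HCV replicon reporter; luciferase luminescence as measure of HCV replicon replication; test concentration not given here.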 The note with it: 48 h, higher = more signal. For orientation: A replicon is a self-replicating genome or part of one, used to study replication in cells.
Assay [13] has as its target Left-right determination factor 2 (Homo sapiens) (UniProt O00292). Briefly: LEFTY2 binders on small-molecule microarrays, primary screen, biochemical, small-molecule microarray, 635 nm fluorescence scan (AID 1110). The following applies: LEFTY2 binding, higher = more signal.
Assay [14] has as its target Calmodulin-1 (Homo sapiens) (UniProt P0DP23). The assay is described as follows: CALM1 binders on microarrays, EGTA buffer, profiling panel, biochemical, small-molecule microarray, Cy5-labelled CALM1 (AID 1111).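 Also: labelled calmodulin applied in Tris saline Tween buffer holding calcium plus EGTA and DTT.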 The following applies: Cy5-CALM1 binding fluorescence, higher = more signal.
Assay [15] has the same target. The assay is described as follows: calcium-bound CALM1 binders on microarrays, profiling panel, artefact control for SMM control-protein annotation, biochemical, small-molecule microarray, Cy5-labelled CALM1, plus calcium (AID 1112).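 Also: score merges spot fluorescence with signal to noise from triplicate slides.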 The note with it: Cy5-CALM1 binding fluorescence, higher = more signal.
Assay [16] can be described thus: small-molecule microarray binders of probe aWnt5a, primary screen, biochemical, biotinylated probe, 635/667 nm fluorescence (AID 1113).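 Also: score merges 667 nm fluorescence intensity with signal-to-noise per printed feature.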 The following applies: higher = more signal.
Assay [17] in a line: small-molecule microarray binders of probe aShh, primary screen, biochemical, biotinylated probe, 635/667 nm fluorescence (AID 1114).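 Also: probe is biotin-labelled aShh protein from a stem cell growth factor screen; measures binding of labelled protein to compounds printed on the slide; score merges feature fluorescence at 667 nm with signal-to-noise.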 The note with it: higher = more signal.
The nature of assay [18]: small-molecule microarray binders of probe aNog, primary screen, biochemical, biotinylated probe, 635/667 nm fluorescence (AID 1115).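 Also: probe is biotinylated aNog protein used at 0.15 µg/mL for 1 h at 4 C; z-score combines 667 nm fluorescence of each spot with its signal to noise.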 The note with it: higher = more signal.
The target in assay [19] is Torsin-1A-interacting protein 1 (Homo sapiens) (UniProt Q5JTV8). Briefly: LAP1 binders from COS7 cell lysate, primary screen, small-molecule microarray, 635/667 nm fluorescence (AID 1116). The note with it: COS7-hLAP1 lysate binding, 635 nm fluorescence, higher = more signal.
Assay [20] concerns the target Alpha-bungarotoxin (Bungarus multicinctus) (UniProt P60615). The assay is described as follows: alpha-bungarotoxin binders on microarray, profiling panel, artefact control for SMM control protein annotation, biochemical, small-molecule microarray, Alexa647 label, 635/667 nm fluorescence (AID 1117). The note with it: alpha-BTX-A647 binding fluorescence, higher = more signal.

Active and inactive are the calls of the source.

Results on five compounds are retold here after PubChem BioAssay.

Torsin-1A-interacting protein 1 (Homo sapiens), sequence (Q5JTV8 whole entry, looked up): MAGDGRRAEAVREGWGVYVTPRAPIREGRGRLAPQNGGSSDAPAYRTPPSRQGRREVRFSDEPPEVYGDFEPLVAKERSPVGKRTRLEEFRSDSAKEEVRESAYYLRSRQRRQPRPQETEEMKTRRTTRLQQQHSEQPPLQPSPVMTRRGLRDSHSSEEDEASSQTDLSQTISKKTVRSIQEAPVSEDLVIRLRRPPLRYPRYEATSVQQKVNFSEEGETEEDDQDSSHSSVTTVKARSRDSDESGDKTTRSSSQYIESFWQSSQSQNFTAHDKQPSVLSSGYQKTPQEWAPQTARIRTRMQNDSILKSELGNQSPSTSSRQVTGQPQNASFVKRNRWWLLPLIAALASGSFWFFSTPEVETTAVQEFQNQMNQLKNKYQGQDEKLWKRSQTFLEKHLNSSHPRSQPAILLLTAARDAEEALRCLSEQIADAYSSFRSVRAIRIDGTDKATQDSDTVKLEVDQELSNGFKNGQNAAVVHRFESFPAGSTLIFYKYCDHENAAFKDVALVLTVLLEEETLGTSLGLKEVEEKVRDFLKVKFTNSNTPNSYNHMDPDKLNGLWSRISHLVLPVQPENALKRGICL
Follistatin-related protein 3 (Homo sapiens), sequence (O95633 whole entry, looked up): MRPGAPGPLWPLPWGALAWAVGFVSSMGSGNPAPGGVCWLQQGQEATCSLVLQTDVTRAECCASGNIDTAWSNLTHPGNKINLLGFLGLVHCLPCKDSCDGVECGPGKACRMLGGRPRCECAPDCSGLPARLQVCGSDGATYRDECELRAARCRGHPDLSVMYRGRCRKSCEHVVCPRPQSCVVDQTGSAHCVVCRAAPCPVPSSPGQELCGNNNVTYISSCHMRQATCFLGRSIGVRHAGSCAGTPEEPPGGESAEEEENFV
Dickkopf-related protein 1 (Homo sapiens), sequence (O94907 whole entry, looked up): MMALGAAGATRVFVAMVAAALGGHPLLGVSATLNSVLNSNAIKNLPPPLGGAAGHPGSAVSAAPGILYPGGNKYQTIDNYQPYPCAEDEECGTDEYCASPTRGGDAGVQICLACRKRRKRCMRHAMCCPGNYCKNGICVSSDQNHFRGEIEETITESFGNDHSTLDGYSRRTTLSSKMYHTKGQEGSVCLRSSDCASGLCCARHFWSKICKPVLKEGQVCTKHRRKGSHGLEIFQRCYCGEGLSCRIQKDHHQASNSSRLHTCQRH
Left-right determination factor 2 (Homo sapiens), sequence (O00292 whole entry, looked up): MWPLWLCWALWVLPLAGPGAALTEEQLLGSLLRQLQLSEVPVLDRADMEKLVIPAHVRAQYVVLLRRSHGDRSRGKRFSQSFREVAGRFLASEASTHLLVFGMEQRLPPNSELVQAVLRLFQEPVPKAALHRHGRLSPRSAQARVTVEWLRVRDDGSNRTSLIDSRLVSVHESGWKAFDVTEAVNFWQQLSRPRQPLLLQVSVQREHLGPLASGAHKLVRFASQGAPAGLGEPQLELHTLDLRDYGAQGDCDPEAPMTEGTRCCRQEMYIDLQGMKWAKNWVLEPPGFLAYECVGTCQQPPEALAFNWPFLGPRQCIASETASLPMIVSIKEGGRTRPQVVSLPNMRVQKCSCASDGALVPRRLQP
Fibroblast growth factor 10 (Homo sapiens), sequence (O15520 whole entry, looked up): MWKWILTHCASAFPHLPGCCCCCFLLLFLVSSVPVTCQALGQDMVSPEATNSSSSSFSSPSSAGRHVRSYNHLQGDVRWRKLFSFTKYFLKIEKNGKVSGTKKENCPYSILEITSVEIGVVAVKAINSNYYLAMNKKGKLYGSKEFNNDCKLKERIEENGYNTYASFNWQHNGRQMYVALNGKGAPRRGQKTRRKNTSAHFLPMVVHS
Epidermal growth factor receptor (Homo sapiens), sequence (P00533 whole entry, looked up): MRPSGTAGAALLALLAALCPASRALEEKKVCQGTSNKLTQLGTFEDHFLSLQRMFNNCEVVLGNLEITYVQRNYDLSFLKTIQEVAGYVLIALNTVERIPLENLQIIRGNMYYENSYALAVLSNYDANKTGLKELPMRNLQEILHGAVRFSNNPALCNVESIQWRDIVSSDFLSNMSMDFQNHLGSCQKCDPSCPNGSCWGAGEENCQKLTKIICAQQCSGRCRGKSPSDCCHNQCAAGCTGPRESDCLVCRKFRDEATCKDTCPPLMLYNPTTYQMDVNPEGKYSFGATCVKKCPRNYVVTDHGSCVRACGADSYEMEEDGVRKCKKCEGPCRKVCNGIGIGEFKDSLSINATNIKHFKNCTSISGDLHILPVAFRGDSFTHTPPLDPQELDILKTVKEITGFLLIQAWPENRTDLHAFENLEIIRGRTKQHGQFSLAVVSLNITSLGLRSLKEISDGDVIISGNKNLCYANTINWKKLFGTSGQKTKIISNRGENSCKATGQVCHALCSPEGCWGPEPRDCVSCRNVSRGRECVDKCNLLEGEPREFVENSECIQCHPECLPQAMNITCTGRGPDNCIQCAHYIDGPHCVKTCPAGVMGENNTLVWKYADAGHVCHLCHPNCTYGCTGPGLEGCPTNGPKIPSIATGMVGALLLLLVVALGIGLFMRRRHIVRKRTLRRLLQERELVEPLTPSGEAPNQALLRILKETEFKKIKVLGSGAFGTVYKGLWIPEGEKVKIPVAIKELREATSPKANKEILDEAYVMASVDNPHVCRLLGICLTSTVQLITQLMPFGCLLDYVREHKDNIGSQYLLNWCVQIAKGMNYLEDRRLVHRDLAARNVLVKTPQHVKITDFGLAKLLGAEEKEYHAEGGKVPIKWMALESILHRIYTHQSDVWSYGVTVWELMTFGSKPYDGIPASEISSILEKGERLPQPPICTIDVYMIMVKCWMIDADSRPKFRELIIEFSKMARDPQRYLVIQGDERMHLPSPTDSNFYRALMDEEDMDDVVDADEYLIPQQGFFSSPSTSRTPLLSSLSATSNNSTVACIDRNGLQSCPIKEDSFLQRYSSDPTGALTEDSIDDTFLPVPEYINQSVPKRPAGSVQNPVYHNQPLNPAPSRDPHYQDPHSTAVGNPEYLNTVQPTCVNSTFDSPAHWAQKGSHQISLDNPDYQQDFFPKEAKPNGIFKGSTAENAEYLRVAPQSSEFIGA
Alpha-bungarotoxin (Bungarus multicinctus), sequence (P60615 whole entry, looked up): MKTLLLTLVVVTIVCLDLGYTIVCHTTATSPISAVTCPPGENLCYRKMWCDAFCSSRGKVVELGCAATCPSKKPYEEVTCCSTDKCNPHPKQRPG

Regarding `C=C(COC)C(=O)CC[C@H](OC(C)=O)c1ccc(CO)o1`, the composite z-score was 1.44 in assay [1]; -0.362 in assay [2]; -0.566 in assay [3]; 0.757 in [5]; -0.646 in [6]; -0.0826 in [7]. Also, the composite z-score is 0.47 in [8]; 0.488 in assay [9]; 1.03 in assay [10]; -1.05 in assay [11]; 0.451 in assay [13]; 0.44 in assay [14]. Moreover, the composite z-score in assay [15] is -1.07; in [16] it was -0.152; in assay [17], -0.0709; in [18] it was -0.273; in assay [19], -0.534; in assay [20], 0.706. Also, the values for the z-score in assay [4] and in [12] were -1.35 (inactive) and 0.272, respectively.

Take `COc1ccc(C(O)C2C=CC3C(=O)N(C)C(=O)C3N2Nc2ccccc2)cc1` (stereo not given): the composite z-score in assay [1] was 0.454; in [2], -0.0205; in assay [3] it was 0.87; in assay [5] it was 0.663; in assay [6] it was 0.925; in assay [7], 0.468. For the same compound, the composite z-score is 0.441 in assay [8]; 0.312 in assay [9]; 0.979 in assay [10]; 1.22 in [11]; -0.132 in [13]; 0.675 in assay [14]. For the same compound, the composite z-score in assay [15] turned out to be 0.283; in [16], 0.0792; in assay [17], 0.462; in assay [18], 1.76; in assay [19], 0.916; in [20], 1.38. Also, the z-score in assay [4] was -0.52 (inactive); in assay [12], -1.14.

On to `COCCCNC(=O)[C@@]1(Cc2ccccc2I)c2ccccc2C(=O)N(Cc2ccccc2OC)[C@H]1c1ccc(CO)cc1`, for which the composite z-score in assay [1] is -0.347; in assay [2], -0.302; in assay [3] it was 0.941; in assay [5], -0.0058; in assay [6] it was -0.116; in assay [7] it was -0.824. The composite z-score in [8] is -0.557; in assay [9] it was -1.51; in [10], -1.43; in assay [11] it was 1.39; in assay [13], -0.43; in assay [14], 0.0345. Also, the composite z-score in [15] is 0.0879; in assay [16], -0.248; in assay [17], -0.0146; in [18], -0.537; in assay [19], -0.013; in assay [20], 0.101. The z-score is 0.932 (inactive) in assay [4] and -2.08 in assay [12].

As for `COC(=O)[C@@]1(Cc2ccc(F)cc2)[C@H]2c3cc(C(=O)N4CCCC4)n(CCc4c[nH]c5cc(F)ccc45)c3C[C@H]2CN1C(=O)c1ccccc1`, the composite z-score in assay [1] worked out at 1.05; in assay [2], 0.593; in [3], 0.852; in assay [5] it was 1.14; in [6], 1.32; in assay [7], 0.146. Moreover, the composite z-score in assay [8] turned out to be 1.25; in assay [9], 0.736; in assay [10], 1.09; in assay [11], 1.41; in [13] it was 0.119; in assay [14], 1.91. In addition, the composite z-score in assay [15] was 1.2; in [16], 0.562; in [17], 0.472; in [18] it was -0.615; in assay [19], -0.291; in assay [20], 0.841. For the same compound, the z-score in assay [4] is -0.685 (inactive); in assay [12], -1.62.

Turning to `COc1ccc(CCNC(=O)[C@@]2(c3ccc([N+](=O)[O-])cc3)CC(=O)N(C3CCCCC3)[C@@H]2c2ccc(CO)cc2I)cc1`, the composite z-score is 0.401 in [1]; -0.0644 in assay [2]; -0.0582 in assay [3]; 0.823 in [5]; 0.56 in [6]; 0.19 in [7]. For the same compound, the composite z-score in assay [8] was determined as 0.241; in assay [9], 0.608; in assay [10], 0.44; in assay [11] it was 0.535; in assay [13], 0.497; in assay [14], 0.529. In addition, the composite z-score was 0.113 in [15]; -0.0643 in [16]; 0.108 in assay [17]; 0.639 in [18]; 0.733 in assay [19]; 0.201 in [20]. For the same compound, the z-score is 0.845 (inactive) in [4] and -2.57 in assay [12].
